The source of these data is PubChem BioAssay.

Assay [1] concerns Plasmodium falciparum Sir2 (PF13_0152, Sir2A). In words: pfSir2 binders on small-molecule microarrays, primary screen, biochemical, small-molecule microarray, 635 nm fluorescence (AID 1098).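 Also: score merges spot fluorescence intensity with its signal-to-noise ratio.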 The settings on record: small-molecule microarray binding, fluorescence 635 nm; higher = more signal.
Assay [2] in a line: small-molecule microarray binders of probe aDKK1, primary screen, biochemical, biotinylated probe, 635/667 nm fluorescence (AID 1099).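 Also: score merges 667nm spot fluorescence with signal to noise across triplicate slides.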 As to conditions: higher = more signal.
A short description of assay [3]: small-molecule microarray binders of probe aCHRDL2, primary screen, biochemical, biotinylated probe, 635/667 nm fluorescence (AID 1100). As to conditions: higher = more signal.
Assay [4] in a line: splicing luciferase reporter signal modulators, primary screen, spliceosome inhibition project, cell-based, HEK293, splice +/- reporter (AID 1101).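 Also: HEK293 cells carrying a splicing-competent luciferase reporter gene; test concentration not given here.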 The settings on record: luminescence, 24 h, higher = more signal, called active from +8 up or from −8 down.
Assay [5] deals with Fibroblast growth factor 10 (Homo sapiens) (UniProt O15520). In words: FGF10 binders on small-molecule microarrays, primary screen, biochemical, small-molecule microarray, 635 nm fluorescence (AID 1102). As to conditions: FGF10 binding, fluorescence 635 nm, higher = more signal.
Fibroblast growth factor 10 (Homo sapiens), sequence (O15520 whole entry, looked up): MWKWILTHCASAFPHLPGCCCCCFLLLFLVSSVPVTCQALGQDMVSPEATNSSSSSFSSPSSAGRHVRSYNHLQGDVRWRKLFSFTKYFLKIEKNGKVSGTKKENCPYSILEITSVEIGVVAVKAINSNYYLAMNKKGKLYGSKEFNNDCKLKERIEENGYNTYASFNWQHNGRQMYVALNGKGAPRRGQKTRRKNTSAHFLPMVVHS
The test system of assay [6] is glycogen synthase kinase-3 (GSK3A per assay name; protocol says GSK3B). In words: GSK3 binders on small-molecule microarrays, primary screen, biochemical, small-molecule microarray, 635 nm fluorescence, GSK3A (AID 1103). Also: the record names both GSK3A and GSK3B. The settings on record: small-molecule microarray binding, fluorescence 635 nm; higher = more signal.
Assay [7] concerns the target Epidermal growth factor receptor (Homo sapiens) (UniProt P00533). In words: EGFR binders on small-molecule microarrays, primary screen, biochemical, small-molecule microarray, 635 nm fluorescence (AID 1104).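 Also: score merges 667 nm emission intensity with spot signal to noise over triplicate slides.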 As to conditions: EGFR binding, higher = more signal.
Assay [8] concerns the target Follistatin-related protein 3 (Homo sapiens) (UniProt O95633). In words: FSTL3 binders on small-molecule microarrays, primary screen, biochemical, small-molecule microarray, 635 nm fluorescence (AID 1105).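 Also: score merges emission near 667 nm and signal to noise per printed spot across three slides.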 The settings on record: FSTL3 binding, higher = more signal.
Assay [9] addresses Dickkopf-related protein 1 (Homo sapiens) (UniProt O94907). In words: DKK1 binders on small-molecule microarrays, primary screen, biochemical, small-molecule microarray, 635 nm fluorescence scan (AID 1106).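 Also: score merges emission near 667 nm with signal to noise over three replicate slides.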 As to conditions: DKK1 binding, higher = more signal.
The subject of assay [10] is Inhibin beta A chain (activin A). In words: INHBA (activin A) binders on microarrays, primary screen, biochemical, small-molecule microarray, 635 nm fluorescence scan (AID 1107).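 Also: mouse activin A protein probed at 4.33 µg/mL on printed slides; score merges bound-protein fluorescence near 667 nm with spot signal-to-noise.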 The settings on record: small-molecule microarray binding, higher = more signal.
Assay [11] concerns Human papillomavirus type 1a protein E7 (residues 44-93). In words: HPV1a E7 fragment binders on microarrays, primary screen, biochemical, small-molecule microarray, residues 44-93, 635 nm fluorescence (AID 1108).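 Also: E7 fragment applied at 1 µg/mL in TBST for 1 h at 4 C; score combines spot fluorescence with its signal to noise ratio.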 The settings on record: small-molecule microarray binding, fluorescence 635 nm; higher = more signal.
A short description of assay [12]: modulators of HCV replicon luciferase signal, primary screen, HCV replication inhibitor project, Huh7 cells, luciferase reporter (AID 1109).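 Also: huh7 hepatoma cells harbouring a luciferase neomycin HCV replicon reporter; luciferase luminescence as measure of HCV replicon replication; test concentration not given here.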 The settings on record: 48 h, higher = more signal. For orientation: Replicon systems follow genome replication, usually without infectious particles.
The target in assay [13] is Left-right determination factor 2 (Homo sapiens) (UniProt O00292). In words: LEFTY2 binders on small-molecule microarrays, primary screen, biochemical, small-molecule microarray, 635 nm fluorescence scan (AID 1110). The settings on record: LEFTY2 binding, higher = more signal.
Left-right determination factor 2 (Homo sapiens), sequence (O00292 whole entry, looked up): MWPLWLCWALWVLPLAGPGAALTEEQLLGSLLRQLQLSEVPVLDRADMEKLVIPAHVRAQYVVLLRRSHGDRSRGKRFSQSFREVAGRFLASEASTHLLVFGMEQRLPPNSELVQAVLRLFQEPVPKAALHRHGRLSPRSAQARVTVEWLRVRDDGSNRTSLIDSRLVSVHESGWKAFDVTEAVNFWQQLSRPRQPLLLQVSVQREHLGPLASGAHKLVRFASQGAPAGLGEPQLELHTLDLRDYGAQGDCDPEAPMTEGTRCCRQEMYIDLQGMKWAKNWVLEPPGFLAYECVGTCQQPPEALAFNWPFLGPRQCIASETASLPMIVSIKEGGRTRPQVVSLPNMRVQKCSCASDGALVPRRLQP
For assay [14], the target named is Calmodulin-1 (Homo sapiens) (UniProt P0DP23). In words: CALM1 binders on microarrays, EGTA buffer, profiling panel, biochemical, small-molecule microarray, Cy5-labelled CALM1 (AID 1111).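 Also: labelled calmodulin applied in Tris saline Tween buffer holding calcium plus EGTA and DTT.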 As to conditions: Cy5-CALM1 binding fluorescence, higher = more signal.
The target is the same in assay [15]. In words: calcium-bound CALM1 binders on microarrays, profiling panel, artefact control for SMM control-protein annotation, biochemical, small-molecule microarray, Cy5-labelled CALM1, plus calcium (AID 1112).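 Also: score merges spot fluorescence with signal to noise from triplicate slides.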 As to conditions: Cy5-CALM1 binding fluorescence, higher = more signal.
A short description of assay [16]: small-molecule microarray binders of probe aWnt5a, primary screen, biochemical, biotinylated probe, 635/667 nm fluorescence (AID 1113).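 Also: score merges 667 nm fluorescence intensity with signal-to-noise per printed feature.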 As to conditions: higher = more signal.
The nature of assay [17]: small-molecule microarray binders of probe aShh, primary screen, biochemical, biotinylated probe, 635/667 nm fluorescence (AID 1114).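 Also: probe is biotin-labelled aShh protein from a stem cell growth factor screen; measures binding of labelled protein to compounds printed on the slide; score merges feature fluorescence at 667 nm with signal-to-noise.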 The settings on record: higher = more signal.
Assay [18] is described as follows: small-molecule microarray binders of probe aNog, primary screen, biochemical, biotinylated probe, 635/667 nm fluorescence (AID 1115).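 Also: probe is biotinylated aNog protein used at 0.15 µg/mL for 1 h at 4 C; z-score combines 667 nm fluorescence of each spot with its signal to noise.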 The settings on record: higher = more signal.
The target of assay [19] is Torsin-1A-interacting protein 1 (Homo sapiens) (UniProt Q5JTV8). In words: LAP1 binders from COS7 cell lysate, primary screen, small-molecule microarray, 635/667 nm fluorescence (AID 1116). As to conditions: COS7-hLAP1 lysate binding, 635 nm fluorescence, higher = more signal.
Torsin-1A-interacting protein 1 (Homo sapiens), sequence (Q5JTV8 whole entry, looked up): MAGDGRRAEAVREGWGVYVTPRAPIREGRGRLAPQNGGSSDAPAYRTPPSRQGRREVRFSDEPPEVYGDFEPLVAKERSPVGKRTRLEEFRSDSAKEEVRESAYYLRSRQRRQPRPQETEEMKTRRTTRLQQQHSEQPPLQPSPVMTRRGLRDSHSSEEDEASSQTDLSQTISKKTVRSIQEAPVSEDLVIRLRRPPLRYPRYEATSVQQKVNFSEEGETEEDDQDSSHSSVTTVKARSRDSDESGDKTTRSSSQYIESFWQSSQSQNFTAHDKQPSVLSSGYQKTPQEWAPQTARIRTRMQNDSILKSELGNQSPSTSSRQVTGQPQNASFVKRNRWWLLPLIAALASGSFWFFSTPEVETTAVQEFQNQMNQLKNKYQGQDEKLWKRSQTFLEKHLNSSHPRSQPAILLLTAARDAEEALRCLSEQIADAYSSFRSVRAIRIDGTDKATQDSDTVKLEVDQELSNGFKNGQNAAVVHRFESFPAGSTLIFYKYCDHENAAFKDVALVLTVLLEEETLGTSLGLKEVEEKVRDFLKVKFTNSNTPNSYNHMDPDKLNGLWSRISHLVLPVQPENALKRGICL
Assay [20] addresses Alpha-bungarotoxin (Bungarus multicinctus) (UniProt P60615). In words: alpha-bungarotoxin binders on microarray, profiling panel, artefact control for SMM control protein annotation, biochemical, small-molecule microarray, Alexa647 label, 635/667 nm fluorescence (AID 1117). The settings on record: alpha-BTX-A647 binding fluorescence, higher = more signal.

Activity calls are given as the source filed them.

Epidermal growth factor receptor (Homo sapiens), sequence (P00533 whole entry, looked up): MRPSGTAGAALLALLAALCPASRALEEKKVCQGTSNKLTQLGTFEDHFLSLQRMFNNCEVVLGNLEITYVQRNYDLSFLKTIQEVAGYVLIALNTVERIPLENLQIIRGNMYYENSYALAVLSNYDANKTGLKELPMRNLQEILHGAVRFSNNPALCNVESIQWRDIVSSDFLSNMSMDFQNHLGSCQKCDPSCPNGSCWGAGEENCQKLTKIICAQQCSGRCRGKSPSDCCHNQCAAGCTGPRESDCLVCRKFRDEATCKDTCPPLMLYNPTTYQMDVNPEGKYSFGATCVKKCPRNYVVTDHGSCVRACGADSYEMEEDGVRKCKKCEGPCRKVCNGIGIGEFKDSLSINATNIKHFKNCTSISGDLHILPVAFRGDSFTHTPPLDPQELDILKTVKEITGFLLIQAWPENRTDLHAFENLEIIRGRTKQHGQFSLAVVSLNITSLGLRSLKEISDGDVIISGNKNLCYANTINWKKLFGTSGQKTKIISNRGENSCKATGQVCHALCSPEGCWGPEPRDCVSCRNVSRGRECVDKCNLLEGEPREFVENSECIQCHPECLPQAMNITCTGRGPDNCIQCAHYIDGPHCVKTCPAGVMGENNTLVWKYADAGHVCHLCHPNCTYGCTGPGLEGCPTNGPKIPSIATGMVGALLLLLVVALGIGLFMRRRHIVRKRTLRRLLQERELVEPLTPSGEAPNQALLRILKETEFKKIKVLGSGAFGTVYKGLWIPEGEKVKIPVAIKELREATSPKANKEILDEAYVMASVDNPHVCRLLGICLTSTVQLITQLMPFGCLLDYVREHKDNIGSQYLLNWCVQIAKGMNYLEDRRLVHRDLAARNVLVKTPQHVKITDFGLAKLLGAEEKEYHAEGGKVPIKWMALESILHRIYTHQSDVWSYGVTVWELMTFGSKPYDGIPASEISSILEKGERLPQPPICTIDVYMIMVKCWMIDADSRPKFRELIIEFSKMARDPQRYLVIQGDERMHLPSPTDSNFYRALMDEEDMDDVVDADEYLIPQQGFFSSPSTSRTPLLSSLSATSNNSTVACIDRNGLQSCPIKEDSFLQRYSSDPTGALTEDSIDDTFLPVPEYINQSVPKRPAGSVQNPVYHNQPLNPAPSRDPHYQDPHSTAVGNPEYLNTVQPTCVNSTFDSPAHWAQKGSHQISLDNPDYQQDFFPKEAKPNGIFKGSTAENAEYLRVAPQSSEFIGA
Dickkopf-related protein 1 (Homo sapiens), sequence (O94907 whole entry, looked up): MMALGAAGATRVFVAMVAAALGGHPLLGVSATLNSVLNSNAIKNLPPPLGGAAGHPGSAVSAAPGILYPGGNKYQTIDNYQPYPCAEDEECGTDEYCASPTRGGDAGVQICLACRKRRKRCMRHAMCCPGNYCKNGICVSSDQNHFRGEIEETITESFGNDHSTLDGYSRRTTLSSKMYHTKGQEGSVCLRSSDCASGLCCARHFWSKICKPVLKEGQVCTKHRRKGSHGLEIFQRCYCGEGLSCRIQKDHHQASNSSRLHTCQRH
Follistatin-related protein 3 (Homo sapiens), sequence (O95633 whole entry, looked up): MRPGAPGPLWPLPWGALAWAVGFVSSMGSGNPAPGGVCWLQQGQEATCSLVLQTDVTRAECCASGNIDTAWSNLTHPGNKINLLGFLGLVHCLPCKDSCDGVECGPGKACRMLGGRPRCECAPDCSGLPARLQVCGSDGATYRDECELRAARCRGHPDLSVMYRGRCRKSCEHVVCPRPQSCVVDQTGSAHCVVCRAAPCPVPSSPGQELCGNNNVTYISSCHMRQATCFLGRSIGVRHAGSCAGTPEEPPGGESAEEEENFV
Alpha-bungarotoxin (Bungarus multicinctus), sequence (P60615 whole entry, looked up): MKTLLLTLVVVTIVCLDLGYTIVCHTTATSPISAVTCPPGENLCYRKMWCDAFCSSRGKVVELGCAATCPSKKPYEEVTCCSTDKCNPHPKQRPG

Consider `O=C1O[C@@H](c2ccccc2)[C@@H](c2ccccc2)N2[C@@H](c3ccc(OCCO)cc3)[C@]3(C(=O)Nc4ccc(C#CC5=CCCCC5)cc43)[C@@H](C(=O)O)[C@H]12`, for which the composite z-score in assay [1] is 0.87; in assay [2], 0.82; in [3] it was 0.431; in assay [5], 0.43; in [6], 0.661; in assay [7] it was 0.257. In addition, the composite z-score in assay [8] is 0.636; in assay [9], 0.581; in assay [10], 0.784; in assay [11], 0.594; in assay [13], 0.374; in [14], 2.23. In addition, the composite z-score in assay [15] is 1.15; in [16] it was -0.102; in [17], -0.107; in assay [18], 0.167; in assay [19], 1.57; in assay [20], 2.89. For the same molecule, the z-score in assay [4] is 0.618 (inactive); in [12], -1.63.

As for `C=C(COC)/C(=C/C[C@H](OC(=O)c1ccncc1)c1cccc(OCCO)c1)c1cc(C(=O)OC)ccc1OC`, the composite z-score was 0.901 in assay [1]; -0.0771 in [2]; 0.195 in [3]; 0.837 in [5]; -0.208 in assay [6]; -0.353 in assay [7]. For the same molecule, the composite z-score was 0.0001 in assay [8]; -0.0833 in [9]; 0.533 in [10]; -1.16 in [11]; 0.229 in [13]; -0.0871 in assay [14]. Also, the composite z-score is -0.46 in assay [15]; -0.156 in assay [16]; -0.0769 in assay [17]; -0.104 in assay [18]; 0.516 in assay [19]; 1.29 in assay [20]. Besides, the z-score is -0.147 (inactive) in assay [4] and -1.67 in [12].

Consider `COc1ccc(NN2C(C(O)c3ccc(OC)c(OCc4ccccc4)c3)C=CC3C(=O)N(C4CCCCC4)C(=O)C32)cc1` (stereo not given), for which the composite z-score in [1] stood at 0.897; in assay [2], 0.686; in assay [3] it was 0.627; in [5], 0.622; in assay [6], 0.995; in assay [7], 0.216. Also, the composite z-score in [8] is 1; in assay [9], -0.228; in assay [10], 1.13; in [11] it was 1.4; in assay [13] it was -0.167; in assay [14], 1.15. In addition, the composite z-score turned out to be 0.63 in [15]; 0.135 in [16]; 0.213 in [17]; 0.751 in assay [18]; 0.637 in assay [19]; 1.82 in [20]. The z-score in assay [4] is -0.306 (inactive); in [12] it was -1.21.

`CCOC(=O)C[C@H]1[C@H](OC(=O)Cc2ccc3c(c2)OCO3)[C@@H](NC(=O)c2ccc(-c3ccccc3)cc2)c2cc(OCCCO)ccc2N1C(=O)c1ccccc1`: the composite z-score in assay [1] is 0.377; in assay [2], -0.0183; in assay [3] it was -0.228; in assay [5], 0.602; in assay [6] it was 0.367; in assay [7], 0.457. The composite z-score in assay [8] was 0.612; in assay [9], 0.247; in assay [10], 0.235; in assay [11], 1.06; in assay [13], 0.525; in [14] it was 0.326. In addition, the composite z-score is -0.0305 in [15]; -0.113 in assay [16]; 0.0483 in [17]; -0.287 in assay [18]; 0.42 in assay [19]; 0.815 in assay [20]. Besides, the z-score is -0.586 (inactive) in assay [4] and -1.25 in assay [12].

`CC(C)C(=C=CC[C@@H](O)c1ccccc1OCCO)C[C@@H](O)c1ccccn1`: the composite z-score in [1] was 1.52; in assay [2], -0.235; in assay [3], -0.448; in assay [5], 1.05; in [6] it was 0.556; in [7] it was 0.141. Moreover, the composite z-score in assay [8] was 0.425; in assay [9], 0.34; in [10] it was 0.715; in [11] it was 0.752; in assay [13], 0.28; in assay [14] it was -0.178. Besides, the composite z-score in assay [15] is -0.34; in [16], -0.0751; in [17], -0.0553; in [18] it was -0.158; in [19], -0.221; in [20], 0.125. The figures for the z-score in assay [4] and in [12] were 0.446 (inactive) and -1.14, respectively.

`CCOC(=O)C1=C[C@@H](CC)N(S(=O)(=O)c2ccc(C)cc2)[C@H]1c1ccccc1`: the composite z-score in assay [1] is 0.689; in assay [2] it was -0.1; in [3], 0.521; in assay [5], 0.769; in assay [6] it was 1.01; in assay [7] it was 0.586. Also, the composite z-score worked out at 0.59 in assay [8]; 0.43 in [9]; 0.538 in [10]; 1.36 in assay [11]; 0.0917 in assay [13]; 1.07 in assay [14]. In addition, the composite z-score in assay [15] was 0.26; in [16], 0.0799; in assay [17], -0.0709; in assay [18] it was 0.925; in [19], 0.905; in [20], 0.54. In addition, the results for the z-score in assay [4] and in assay [12] were 0.803 (inactive) and -2.23, respectively.

For the molecule `O=C1C2C=CC(C(O)c3ccc(B(O)O)cc3)N(Nc3ccccc3)C2C(=O)N1c1ccccc1` (stereo not given), the composite z-score in assay [1] is -0.0545; in assay [2] it was 0.82; in assay [3], 0.634; in assay [5], -0.322; in assay [6], -1.15; in assay [7] it was -0.134. Also, the composite z-score in assay [8] was -0.593; in assay [9], -0.502; in [10], 1.16; in assay [11], 0.0036; in [13], -0.158; in [14], 0.883. Besides, the composite z-score in assay [15] was 0.665; in assay [16], -0.0944; in assay [17], 0.151; in assay [18] it was 0.162; in assay [19], 0.949; in assay [20], 0.402. Besides, the z-score in assay [4] was -0.451 (inactive); in assay [12], -1.49.
